Hits are enriched below; roughly 4.1% of the tested compounds scored in any of these assays.
Peg3 promoter = Peg3 promoter-driven luciferase inhibitors, primary screen, cell-based, HeLa, luciferase luminescence | AID 588405, 2011 | HeLa PEG-Prom luciferase reporter, overnight | 360,000 compounds, 1.7% hits | inhibition, % at 20 µM;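 active = inhibition of at least 50% at 20 µM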
Shn3 inh set2 = reduction of Shn3 3'UTR firefly luciferase signal, primary screen, Schnurri-3 inhibitor project, cell-based, Clone20 osteoblasts, set 2. inhibition, % at 12.5 µM. 360,000 compounds, 0.52% hits. Clone20 osteoblast Shn3 3'UTR firefly luciferase, 24 h;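 active = mean inhibition of at least 75% with every replicate also reaching 75%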;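 note: 0% = median of neutral control wells and 100% = pilot-screen positive control compound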
TROY NFkB inh = inhibitors of TROY-driven NF-kB signaling, primary screen, Q293 LMP1-TROYcd cells, NF-kB luciferase, uHTS; inhibition, % at 10 µM; 360,000 compounds, 0.98% hits; Q293 LMP1-TROYcd NF-kB luciferase reporter, 4 h;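 active = compounds whose plate-normalised and pattern-corrected inhibition of the luciferase reporter signal at the single screening dose is 50% or more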
TWEAK Fn14 block = inhibitors of TWEAK-Fn14 signaling, primary screen, luciferase reporter cells, uHTS; inhibition, % at 10 µM; AID 1159606, 2016; TWEAK-stimulated Fn14 reporter cells, luciferase luminescence, 8 h; 360,000 compounds, 2% hits; in the data active = inhibition above about 50%
TRPM1 prom inh = inhibitors of MITF-dependent TRPM1 promoter reporter, primary screen, cell-based, SK-MEL-5, single point, luciferase; SK-MEL-5 TRPM1 promoter luciferase, 24 h; inhibition, % at 12.5 µM; 330,000 compounds, 0.83% hits;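 active = mean inhibition across replicates of 60% or more, whatever share of single replicates reaches that level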
LMP1 NFkB inh = EBV LMP1-driven NF-kappaB luciferase reporter inhibitors, primary screen, cell-based, luminescence, single point. LMP1-induced NF-kappaB luciferase reporter cells. inhibition, % at 12.5 µM. 350,000 compounds, 0.69% hits; in the data active = inhibition above about 41%;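 note: 0% = neutral control wells and 100% = reference inhibitor control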
* = called active by the depositor; ? = inconclusive; · = no result shown; ! = a repeat was not active.

SMILES	Peg3 promoter	Shn3 inh set2	TROY NFkB inh	TWEAK Fn14 block	TRPM1 prom inh	LMP1 NFkB inh
CC1Sc2ccc(S(=O)(=O)CCC(=O)Nc3cc(F)ccc3F)cc2NC1=O (centres undefined)	18.9	-47.9	-10.4	-5.0	6.1	-4.0
Cc1ccc(S(=O)(=O)N2CCC(C(=O)N3Cc4ccccc4C3)CC2)cc1	15.8	1.9	15.5	4.5	-3.5	4.0
CCc1nnc(NC(=O)c2nc(S(=O)(=O)Cc3ccccc3)ncc2Cl)s1	104.1*	98.3*	32.9	97.1*	79.8*	31.0
Cc1cccc(C(C)C)c1NC(=O)c1ccc(CN(c2ccccc2)S(=O)(=O)c2ccccc2)cc1	-1.7	2.2	9.4	-10.9	16.6	7.1
CCCCN1C=CC(=C2C(=O)c3ccccc3C2=O)C=C1	109.8*	91.2*	85.0*	98.6*	95.5*	75.0*
O=C(NCc1cccnc1)c1ccc(NC(=O)c2cccc([N+](=O)[O-])c2)cc1	-2.7	68.2	14.0	-12.8	-3.8	-24.9
COc1ccc(-c2nnc3n2N=C(C)CS3)cc1	-7.8	-9.0	16.4	-0.5	9.2	-0.6
O=C(CN(C1CC1)S(=O)(=O)c1ccc(S(=O)(=O)NC2CCCCC2)cc1)Nc1ccccc1	25.7	6.6	30.2	24.4	-6.2	7.6
Cc1ccc(-c2nc3ccccc3[nH]2)cc1NC(=O)c1ccc2c(c1)OCO2	-7.5	-2.8	-5.8	1.1	-30.2	1.5
O=C1Nc2cc(C(=O)NCCN3CCCCCC3)ccc2S/C1=C\c1ccccc1	94.4*	15.9	-17.2	3.3	96.0*	0.1
CN1C(C)(C)CC(=NO)CC1(C)C	-7.6	-8.9	-2.1	24.2	1.3	-3.3
O=c1c2cnn(-c3ccccc3)c2nc(-c2cccs2)n1-c1ccc(Br)cc1	-58.7	1.5	-29.3	-5.4	0.9	42.7*
Cc1ccc(/C=C2/CNC/C(=C/c3ccc(C)cc3)C2=O)cc1	104.7*	-17.2	37.9	103.7*	91.0*	80.4*
OC[C@@H]1CN(Cc2ccc(-c3ccccc3)cc2)C[C@H](n2cnc3c(NC4CCC4)ncnc32)O1	7.7	?	36.1	59.0*	·	·
O=C1C(Cl)=C(N2CCOCC2)C(=O)N1c1ccccc1F	4.3	0.6	6.4	70.1*	12.8	8.9
O=C(CC(C(=O)O)P(=O)(c1ccccc1)c1ccccc1)c1ccccc1 (centres undefined)	8.8	-12.8	19.7	10.7	5.6	-5.1
COc1cc(NC(=O)Nc2nc(C(N)C(C)C)cs2)cc(OC)c1OC (centres undefined)	-12.1	-8.2	-1.1	24.9	·	·
CCCc1c(C(=O)N/N=C(\C)c2ccc(O)cc2)nnn1-c1nonc1N	-13.1	4.3	9.4	-13.2	-1.7	0.8
COc1ccccc1Sc1nc(-c2ccccn2)ncc1OC	-5.2	25.9	4.2	-22.8	33.6	8.5
CC1C=CCC2C(=O)N(c3cccc(C(=O)Nc4ccc(Br)cc4)c3)C(=O)C12 (centres undefined)	-46.8	0.1	16.8	25.5	12.2	0.1
COC(=O)c1c(NC(=O)C2CC=CCC2C(=O)O)sc2c1CCCCC2 (centres undefined)	6.6	-14.5	1.9	96.4*	8.2	-1.6
Cc1ccc(C)c(-c2cc(C(=O)Nc3nccs3)c3ccccc3n2)c1	41.4	20.7	9.7	62.5*	11.2	3.9
NCCCS(=O)(=O)O	-6.1	-19.0	11.5	-4.8	-1.6	53.9*!
Cc1cc(C)nc(NS(=O)(=O)c2ccc(NC(=O)c3cccc(N4C(=O)CCC4=O)c3)cc2)n1	-14.0	-18.1	-13.3	12.8	-2.5	-3.7
C=Cc1ccc(CC2(C)C(=O)Nc3ccc(-c4cccnc4)cc32)cc1 (centres undefined)	31.6	26.7	47.8	81.0*	·	·
CCc1ccc(-c2nc(CN3CCC(C(=O)N4CCN(c5ccccn5)CC4)CC3)c(C)o2)cc1	29.9	-1.7	2.3	35.5	37.0	5.3
COc1ccc(CN(CC(=O)NCc2ccc(F)cc2)C(=O)CCC(=O)Nc2nccs2)cc1	7.6	9.4	-9.0	13.5	-1.7	-11.3
COc1cc(NC(=O)c2cc3c(Cl)nc4ccccc4c3s2)cc(OC)c1OC	10.0	94.2*	-5.5	-1.0	-11.2	34.1
COC(=O)c1cscc1S(=O)(=O)Cc1ccccc1	0.1	5.2	-1.6	23.4	-7.8	-1.5
COc1ccc([N+](=O)[O-])cc1Nc1c2ccccc2nc2ccccc12	58.2*	34.5	2.5	-14.1	31.5	14.2

Screening results: PubChem BioAssay, several laboratories
